# Experimental data taken from paper PMC5700166.
# Substitutions are numbered along the chain they refer to.
# Key:
# Assay in all cases: protein-binding microarray (PBM); PBM: ~300 nM protein, 6 mM HEPES pH 7.8, 80 mM KCl, 0.5 mM EDTA, 0.5 mM EGTA, 6% glycerol, 35 ng/ul poly-dIdC, 1% milk, 1 h, room temperature; Ap Aiptasia and Nv Nematostella (sea anemones) / Co Capsaspora / Aq Amphimedon (sponge) / Dm Drosophila / Hu human; RHD is the Rel homology domain; high values mean tight binding
# Conditions in all cases: dsDNA, one strand shown
# [1] = target: T1, GST-Nv-NF-kB (Ser allele) (Nematostella vectensis, UniProt A7UNT2 2-411)
# T1 sequence: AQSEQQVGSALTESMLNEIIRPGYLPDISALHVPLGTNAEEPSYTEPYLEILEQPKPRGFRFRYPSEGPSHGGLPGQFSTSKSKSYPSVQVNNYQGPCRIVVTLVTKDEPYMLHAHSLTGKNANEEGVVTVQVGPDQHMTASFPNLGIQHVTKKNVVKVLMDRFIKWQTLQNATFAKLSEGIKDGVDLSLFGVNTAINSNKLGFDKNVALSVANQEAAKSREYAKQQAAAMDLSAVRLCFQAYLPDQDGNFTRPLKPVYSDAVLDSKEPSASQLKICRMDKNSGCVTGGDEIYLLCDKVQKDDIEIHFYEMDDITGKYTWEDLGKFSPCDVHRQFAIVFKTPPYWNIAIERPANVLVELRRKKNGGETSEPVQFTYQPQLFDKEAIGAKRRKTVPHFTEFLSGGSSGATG
# GST-Dm-Relish = target: T2, GST-Dm-Relish (Drosophila melanogaster, UniProt Q94527 99-473)
# T2 sequence: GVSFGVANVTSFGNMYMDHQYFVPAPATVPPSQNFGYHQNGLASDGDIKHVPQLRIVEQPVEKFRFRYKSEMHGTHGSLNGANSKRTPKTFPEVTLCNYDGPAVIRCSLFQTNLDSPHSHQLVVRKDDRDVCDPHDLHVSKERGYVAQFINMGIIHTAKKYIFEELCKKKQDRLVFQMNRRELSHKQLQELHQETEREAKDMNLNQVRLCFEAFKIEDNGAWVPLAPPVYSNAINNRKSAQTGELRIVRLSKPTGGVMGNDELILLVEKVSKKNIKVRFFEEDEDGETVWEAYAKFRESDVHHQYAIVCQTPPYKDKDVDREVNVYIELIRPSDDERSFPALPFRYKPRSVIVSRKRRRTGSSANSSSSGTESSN
# GST-Aq-NF-kB = target: T3, GST-Aq-NF-kB (Amphimedon queenslandica, UniProt A9Y5G7 2-389)
# T3 sequence: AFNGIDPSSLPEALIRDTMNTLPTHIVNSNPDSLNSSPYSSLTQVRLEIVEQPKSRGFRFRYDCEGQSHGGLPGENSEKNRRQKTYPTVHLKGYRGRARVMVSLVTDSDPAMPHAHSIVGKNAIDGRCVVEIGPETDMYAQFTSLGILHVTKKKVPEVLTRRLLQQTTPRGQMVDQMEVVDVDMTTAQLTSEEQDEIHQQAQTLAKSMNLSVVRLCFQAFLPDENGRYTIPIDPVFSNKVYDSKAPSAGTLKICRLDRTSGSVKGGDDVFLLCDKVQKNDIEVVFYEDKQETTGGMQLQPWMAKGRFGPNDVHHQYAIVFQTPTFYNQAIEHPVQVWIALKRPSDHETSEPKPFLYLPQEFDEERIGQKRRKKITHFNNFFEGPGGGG
# GST-Hu-p50 = GST-Hu-p50 (Homo sapiens, UniProt P19838 7-356)
# Sequence of GST-Hu-p50 (P19838 7-356): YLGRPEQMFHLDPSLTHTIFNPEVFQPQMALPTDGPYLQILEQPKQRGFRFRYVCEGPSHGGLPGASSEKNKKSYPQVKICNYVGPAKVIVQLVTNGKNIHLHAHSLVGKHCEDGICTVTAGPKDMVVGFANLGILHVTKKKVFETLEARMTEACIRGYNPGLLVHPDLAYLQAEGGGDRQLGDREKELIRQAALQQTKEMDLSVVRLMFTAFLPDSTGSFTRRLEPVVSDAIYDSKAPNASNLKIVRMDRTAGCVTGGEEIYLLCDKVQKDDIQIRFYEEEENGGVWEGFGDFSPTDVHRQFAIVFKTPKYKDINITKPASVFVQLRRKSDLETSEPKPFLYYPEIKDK
# GST-Ap-NF-kB RHD = target: T4, GST-Ap-NF-kB RHD (Exaiptasia pallida (Aiptasia), UniProt A0A913YAJ5 2-422)
# T4 sequence: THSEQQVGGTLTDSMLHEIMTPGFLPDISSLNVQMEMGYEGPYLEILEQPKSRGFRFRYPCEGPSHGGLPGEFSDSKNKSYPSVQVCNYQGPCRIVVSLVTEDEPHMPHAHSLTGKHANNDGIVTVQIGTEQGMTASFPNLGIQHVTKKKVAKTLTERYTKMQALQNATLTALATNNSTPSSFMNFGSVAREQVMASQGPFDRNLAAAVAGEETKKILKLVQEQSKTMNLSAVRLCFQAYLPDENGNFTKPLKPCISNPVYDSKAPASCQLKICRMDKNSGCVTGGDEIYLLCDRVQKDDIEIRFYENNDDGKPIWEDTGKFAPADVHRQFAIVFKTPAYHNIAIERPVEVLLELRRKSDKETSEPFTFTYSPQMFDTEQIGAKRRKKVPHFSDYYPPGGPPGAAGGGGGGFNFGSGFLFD
# [2] = target: T5, GST-Nv-NF-kB (Cys allele) (Nematostella vectensis, UniProt E5G601 2-411)
# T5 sequence: T1 sequence with R21Q, S66C, N207S, Q215E, A217V, K225E, E268A, E399D
# GST-Co-NF-kB = target: T6, GST-Co-NF-kB (Capsaspora owczarzaki, UniProt F1ARL5 200-546)
# T6 sequence: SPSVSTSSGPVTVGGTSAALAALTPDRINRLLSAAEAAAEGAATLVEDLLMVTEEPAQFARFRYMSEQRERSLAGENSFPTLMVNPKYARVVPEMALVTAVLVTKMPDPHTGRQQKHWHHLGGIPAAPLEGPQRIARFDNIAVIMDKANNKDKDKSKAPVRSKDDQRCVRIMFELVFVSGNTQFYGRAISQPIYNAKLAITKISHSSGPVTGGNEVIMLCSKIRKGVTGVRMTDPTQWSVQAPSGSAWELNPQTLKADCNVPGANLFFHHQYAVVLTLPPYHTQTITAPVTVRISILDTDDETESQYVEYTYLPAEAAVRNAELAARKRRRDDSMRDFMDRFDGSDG
sequence,measurement,setting,value
CCGATTAACATCACCAAAATTCCTGATGTTAATCGGGTCTTGATTCGCTTGACGCTGCTG,binding signal,[1],1.17 z-score
same,binding signal,GST-Dm-Relish,1.01 z-score
same,binding signal,GST-Aq-NF-kB,1.17 z-score
same,binding signal,GST-Hu-p50,1.51 z-score
CCGATTAACATCAAATTTTCCGGTGATGTTAATCGGGTCTTGATTCGCTTGACGCTGCTG,binding signal,[1],1.67 z-score
same,binding signal,GST-Dm-Relish,1.54 z-score
same,binding signal,GST-Aq-NF-kB,2.04 z-score
same,binding signal,GST-Hu-p50,1.95 z-score
CCGATTAACATCAGGAGCTTCCCTGATGTTAATCGGGTCTTGATTCGCTTGACGCTGCTG,binding signal,GST-Ap-NF-kB RHD,1.1 z-score
same,binding signal,[2],1.03 z-score
same,binding signal,GST-Aq-NF-kB,3.47 z-score
CCGATTAACATCAGGGGTCAGTATGATGTTAATCGGGTCTTGATTCGCTTGACGCTGCTG,binding signal,GST-Ap-NF-kB RHD,1.23 z-score
same,binding signal,GST-Aq-NF-kB,1.09 z-score
CCGATTAACATCAGAAAAATTCCTGATGTTAATCGGGTCTTGATTCGCTTGACGCTGCTG,binding signal,GST-Dm-Relish,2.97 z-score
same,binding signal,GST-Aq-NF-kB,2.21 z-score
same,binding signal,GST-Hu-p50,1.71 z-score
CCGATTAACATCAAGAAAATTCCTGATGTTAATCGGGTCTTGATTCGCTTGACGCTGCTG,binding signal,GST-Dm-Relish,1.53 z-score
same,binding signal,GST-Aq-NF-kB,1.97 z-score
same,binding signal,GST-Hu-p50,1.07 z-score
CCGATTAACATCAGGCAGTTCCCTGATGTTAATCGGGTCTTGATTCGCTTGACGCTGCTG,binding signal,GST-Ap-NF-kB RHD,1.39 z-score
same,binding signal,[2],1.3 z-score
same,binding signal,[1],1.25 z-score
same,binding signal,GST-Aq-NF-kB,3.41 z-score
CCGATTAACATCAAAAAGTTTCCTGATGTTAATCGGGTCTTGATTCGCTTGACGCTGCTG,binding signal,GST-Dm-Relish,2.43 z-score
same,binding signal,GST-Aq-NF-kB,1.68 z-score
same,binding signal,GST-Hu-p50,1.42 z-score
CCGATTAACATCACAAAAATTCCTGATGTTAATCGGGTCTTGATTCGCTTGACGCTGCTG,binding signal,GST-Dm-Relish,2.38 z-score
same,binding signal,GST-Aq-NF-kB,1.5 z-score
same,binding signal,GST-Hu-p50,1.01 z-score
CCGATTAACATCAAAATTCCGGGTGATGTTAATCGGGTCTTGATTCGCTTGACGCTGCTG,binding signal,GST-Co-NF-kB,1.33 z-score
same,binding signal,GST-Dm-Relish,1.53 z-score
same,binding signal,GST-Aq-NF-kB,1.67 z-score
same,binding signal,GST-Hu-p50,1.74 z-score
CCGATTAACATCAGGACACTCCCTGATGTTAATCGGGTCTTGATTCGCTTGACGCTGCTG,binding signal,GST-Ap-NF-kB RHD,1.81 z-score
same,binding signal,[2],2.51 z-score
same,binding signal,GST-Aq-NF-kB,5.35 z-score
CCGATTAACATCAGGACTTGCCCTGATGTTAATCGGGTCTTGATTCGCTTGACGCTGCTG,binding signal,GST-Ap-NF-kB RHD,1.21 z-score
same,binding signal,[2],1.11 z-score
same,binding signal,GST-Aq-NF-kB,4.8 z-score
CCGATTAACATCAGGAACGTCCCTGATGTTAATCGGGTCTTGATTCGCTTGACGCTGCTG,binding signal,GST-Ap-NF-kB RHD,3.25 z-score
same,binding signal,[2],3.14 z-score
same,binding signal,GST-Aq-NF-kB,5.01 z-score
CCGATTAACATCAGGGGCCGTAATGATGTTAATCGGGTCTTGATTCGCTTGACGCTGCTG,binding signal,GST-Ap-NF-kB RHD,1.66 z-score
same,binding signal,[2],1.75 z-score
same,binding signal,GST-Aq-NF-kB,2.32 z-score
CCGATTAACATCAGGCATGCCCCTGATGTTAATCGGGTCTTGATTCGCTTGACGCTGCTG,binding signal,GST-Ap-NF-kB RHD,2.6 z-score
same,binding signal,[2],1.59 z-score
same,binding signal,GST-Aq-NF-kB,4.39 z-score
CCGATTAACATCAACGGGTCCCTTGATGTTAATCGGGTCTTGATTCGCTTGACGCTGCTG,binding signal,GST-Ap-NF-kB RHD,2.6 z-score
same,binding signal,[2],1.84 z-score
same,binding signal,GST-Aq-NF-kB,2.73 z-score
CCGATTAACATCATAGTCCCATGTGATGTTAATCGGGTCTTGATTCGCTTGACGCTGCTG,binding signal,GST-Ap-NF-kB RHD,2.47 z-score
same,binding signal,[2],2.41 z-score
same,binding signal,GST-Aq-NF-kB,2.36 z-score
CCGATTAACATCAAGCCTGTCCCTGATGTTAATCGGGTCTTGATTCGCTTGACGCTGCTG,binding signal,GST-Ap-NF-kB RHD,2.01 z-score
same,binding signal,[2],1.27 z-score
same,binding signal,GST-Aq-NF-kB,1.77 z-score
CCGATTAACATCAGGAAATTTACTGATGTTAATCGGGTCTTGATTCGCTTGACGCTGCTG,binding signal,GST-Dm-Relish,1.36 z-score
same,binding signal,GST-Aq-NF-kB,1.54 z-score
same,binding signal,GST-Hu-p50,1.51 z-score
CCGATTAACATCAGTCCCGCACTTGATGTTAATCGGGTCTTGATTCGCTTGACGCTGCTG,binding signal,GST-Ap-NF-kB RHD,1.61 z-score
same,binding signal,[2],1.95 z-score
same,binding signal,GST-Aq-NF-kB,2.85 z-score
CCGATTAACATCACAAAAAATCCTGATGTTAATCGGGTCTTGATTCGCTTGACGCTGCTG,binding signal,GST-Dm-Relish,1.98 z-score
same,binding signal,GST-Aq-NF-kB,1.44 z-score
same,binding signal,GST-Hu-p50,1.98 z-score
CCGATTAACATCAGTTGTCCCGCTGATGTTAATCGGGTCTTGATTCGCTTGACGCTGCTG,binding signal,GST-Ap-NF-kB RHD,1.69 z-score
same,binding signal,[2],1.89 z-score
same,binding signal,GST-Aq-NF-kB,1.16 z-score
CCGATTAACATCACGGAATTTCCTGATGTTAATCGGGTCTTGATTCGCTTGACGCTGCTG,binding signal,GST-Dm-Relish,1.89 z-score
same,binding signal,GST-Aq-NF-kB,4.83 z-score
same,binding signal,GST-Hu-p50,1.38 z-score
CCGATTAACATCAAAAAATTTCCTGATGTTAATCGGGTCTTGATTCGCTTGACGCTGCTG,binding signal,[1],1.31 z-score
same,binding signal,GST-Dm-Relish,2.34 z-score
same,binding signal,GST-Aq-NF-kB,2.22 z-score
same,binding signal,GST-Hu-p50,2.27 z-score
CCGATTAACATCAAAAATTCCAGTGATGTTAATCGGGTCTTGATTCGCTTGACGCTGCTG,binding signal,GST-Co-NF-kB,1.37 z-score
same,binding signal,GST-Dm-Relish,1.57 z-score
same,binding signal,GST-Aq-NF-kB,1.48 z-score
same,binding signal,GST-Hu-p50,1.08 z-score
CCGATTAACATCAGGAATAACCATGATGTTAATCGGGTCTTGATTCGCTTGACGCTGCTG,binding signal,GST-Dm-Relish,1.8 z-score
same,binding signal,GST-Aq-NF-kB,1.32 z-score
same,binding signal,GST-Hu-p50,2.29 z-score
CCGATTAACATCAGGAATTTTCATGATGTTAATCGGGTCTTGATTCGCTTGACGCTGCTG,binding signal,GST-Dm-Relish,1.12 z-score
same,binding signal,GST-Aq-NF-kB,1.37 z-score
same,binding signal,GST-Hu-p50,1.36 z-score
CCGATTAACATCAGGAAAATTCCTGATGTTAATCGGGTCTTGATTCGCTTGACGCTGCTG,binding signal,GST-Dm-Relish,1.52 z-score
same,binding signal,GST-Aq-NF-kB,2.45 z-score
same,binding signal,GST-Hu-p50,1.61 z-score
CCGATTAACATCAAAAATTTCCATGATGTTAATCGGGTCTTGATTCGCTTGACGCTGCTG,binding signal,GST-Dm-Relish,1.53 z-score
same,binding signal,GST-Aq-NF-kB,1.53 z-score
same,binding signal,GST-Hu-p50,1.32 z-score
CCGATTAACATCAAAAAATTTTCTGATGTTAATCGGGTCTTGATTCGCTTGACGCTGCTG,binding signal,[1],1.98 z-score
same,binding signal,GST-Dm-Relish,2.72 z-score
same,binding signal,GST-Aq-NF-kB,1.49 z-score
same,binding signal,GST-Hu-p50,2.15 z-score
CCGATTAACATCAGGAACCTCCCTGATGTTAATCGGGTCTTGATTCGCTTGACGCTGCTG,binding signal,GST-Ap-NF-kB RHD,1.92 z-score
same,binding signal,[2],2.34 z-score
same,binding signal,GST-Aq-NF-kB,4.17 z-score
CCGATTAACATCATGGGGCATGCTGATGTTAATCGGGTCTTGATTCGCTTGACGCTGCTG,binding signal,GST-Ap-NF-kB RHD,1.18 z-score
same,binding signal,GST-Aq-NF-kB,1.06 z-score
CCGATTAACATCAGTCCCTAAGCTGATGTTAATCGGGTCTTGATTCGCTTGACGCTGCTG,binding signal,GST-Ap-NF-kB RHD,1.75 z-score
same,binding signal,[2],3.07 z-score
same,binding signal,GST-Aq-NF-kB,4.16 z-score
